# Assay results published in PubChem BioAssay AID504332 (National Center for Advancing Translational Sciences (NCATS), 2011).
# In all, about 350,000 compounds went through this assay and about 31,000 (8.9%) were called active. Inconclusive results (about 15%) are left out. What follows is part of a selection rich in actives, with near analogues and random picks from the rest. A call without a number means that no potency is given here. Some compounds were tested as several samples or in several runs, with calls that do not always agree. Unmarked numbers belong to inactive results. Calls come from the whole dose curve; as a rule, active = well fitted inhibition curve with a large enough effect; inconclusive = small, poorly fitted or top-dose-only effect; inactive = no such curve, though single readings can be large or run the other way.
# Biological target: Histone-lysine N-methyltransferase EHMT2 (Homo sapiens) (UniProt Q96KQ7)
# Experiment: qHTS Assay for Inhibitors of Histone Lysine Methyltransferase G9a; note: nearly all actives have a fitted effect of over 75% in size
# Conditions: G9a H3K9 monomethylation, AlphaScreen, 2 h; series mostly up to 59 µM
# How it was run: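 Signal arises when biotinylated H3K9 peptide, once monomethylated, bridges streptavidin donor and antibody-captured acceptor beads. Enzyme at 20 nM was preincubated 15 min with test compounds; peptide 500 nM and SAM 20 uM then reacted for 2 h.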
# Potency is the fitted concentration of half-maximal effect.
# Chain of Histone-lysine N-methyltransferase EHMT2 (Homo sapiens) (Q96KQ7 913-1193 limits assumed): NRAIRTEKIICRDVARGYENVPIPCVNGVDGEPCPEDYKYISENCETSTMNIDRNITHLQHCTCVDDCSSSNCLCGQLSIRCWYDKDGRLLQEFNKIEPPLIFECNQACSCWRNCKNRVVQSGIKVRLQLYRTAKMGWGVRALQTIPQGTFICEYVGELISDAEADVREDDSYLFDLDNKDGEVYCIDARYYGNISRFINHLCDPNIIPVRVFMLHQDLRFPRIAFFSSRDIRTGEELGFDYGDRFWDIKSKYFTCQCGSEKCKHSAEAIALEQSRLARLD
Compound,Potency,"activity, negative = inhibition"
O=C(N/N=C/c1cccc(OCc2ccccc2)c1)c1ccc(Br)o1,inactive,–
Cc1ccc(/C=N/NC(=S)NC2CCCCC2)o1,50.1 µM (active),–
CN1CCN(CC(=O)Nc2sc3c(c2C#N)CCC(C(C)(C)C)C3)CC1 (centres undefined),–,2.75% [at 12.7 µM]
C=CCO/N=C/C1=C(O)C(C(=O)OC)C(C)(C)CC1=O (centres undefined),15.8 µM (active),–
Cc1ccc2c(=O)c(C(=O)c3ccc(Cl)cc3)cn(CC(=O)NC3CCCCC3)c2n1,inactive,–
Cc1ccc(-c2cc(C(=O)NC3CCN(Cc4ccccc4)CC3)c3ccccc3n2)cc1,inactive,–
O=C(COC(=O)c1ccccc1SCC(=O)N1CCCC1)Nc1ccccc1OC(F)F,–,13.9% [at 0.501 µM]
CCc1ccc(NC(=O)CN2C(=O)C(c3ccccc3)=NC23CCCCCC3)cc1,inactive,–
O=C(NN1C(=O)C2C3C=CC(C3)C2C1=O)c1ccco1 (centres undefined),12.6 µM (active),–
CCc1ccccc1NC(=O)Cn1c(=O)n(CC2CCC(C(=O)NCCc3ccccc3)CC2)c(=O)c2ccccc21 (centres undefined),inactive,–
COC(=O)C1=CO[C@@H](O[C@@H]2O[C@H](CO)[C@@H](O)[C@H](O)[C@H]2O)C2C1C[C@H](O)[C@@H]2C (some centres undefined),–,1.46% [at 2.33 µM]
O=C(C1CC(=O)N(C2CCCC2)C1)N1CCN(c2cccc(C(F)(F)F)c2)CC1 (centres undefined),inactive,–
CCOC(=O)c1sc(NC(=O)COc2ncnc3ccccc23)c(C(=O)OCC)c1C,inactive,–
CCOc1ncccc1C(=O)Nc1ccc(S(=O)(=O)Nc2nc(C)cc(C)n2)cc1,–,108% [at 12.7 µM]
COC(=O)[C@@H](NC(=O)Nc1cc(Cl)ccc1C)C(C)C,inactive,–
CCCN1CCN(CCCNC(=O)Cn2nc(CC)n3c(cc4occc43)c2=O)CC1,inactive,–
CCCNC(=O)c1ccc2c(c1)ncn2-c1ccc(C)cc1C,inactive,–
COc1ccc(-c2onc(C)c2C)cc1S(=O)(=O)NCC1CCN(Cc2cccc(F)c2)CC1,inactive,–
COC(=O)C1CCN(C(=O)c2cc(=O)[nH]c3ccccc23)CC1,inactive,–
CCCC(=O)Nc1ncnc2c1ncn2[C@@H]1O[C@@H]2OP(=O)(O)OC[C@H]2[C@H]1OC(=O)CCC,inactive,–
COc1cccc2sc(Nc3nc(C)c(C(C)=O)s3)nc12,inactive,–
O=C(c1cc(-c2ccc(Cl)cc2)on1)N1CCN(c2ccccc2)CC1,inactive,–
CCN1CCN(c2ccc(S(=O)(=O)N3CCCCC3)cc2NC(=O)Cc2c(Cl)cccc2Cl)CC1,inactive,–
O=C(c1cccs1)c1cn(CCOc2ccc(Cl)cc2)c2ccccc12,inactive,–

Compound,Potency,"activity, negative = inhibition"
Cc1cc(Nc2ccc(C(=O)N3CCCCC3)cc2)c2cccc(C)c2n1,inactive,–
COc1cc(/C(=C/c2ccccc2)c2ccccc2)c2c(c1)oc1ccccc12,inactive,–
O=C(CC1N=C2c3ccccc3N=C(SCc3ccc(F)cc3)N2C1=O)NCc1cccs1 (centres undefined),inactive,–
Cc1ccc(S(=O)(=O)CCC(=O)OCC(=O)N(C)C2CCS(=O)(=O)C2)cc1 (centres undefined),–,0.624% [at 102 µM]
Brc1ccc(C2CC(c3ccccc3)=Nc3ccccc3N2)cc1 (centres undefined),39.8 µM (active),–
COc1ccc(-c2nnc(SCC(=O)c3cccs3)o2)c(OC)c1,inactive,–
Cc1ccc(F)cc1S(=O)(=O)N1CCC(c2nc3ccccc3s2)CC1,inactive,–
CN(C)C(=O)COC(=O)c1cccc(S(=O)(=O)N2CC3(C)CC2CC(C)(C)C3)c1 (centres undefined),inactive,–
CC(=O)N1CCN(c2ccccc2NC(=S)NC(=O)c2cc3ccccc3o2)CC1,–,10.6% [at 102 µM]
C#CCOCCOCCOCCNc1nc(N2CCN(C(=O)Cn3cc(CCCCN)nn3)CC2)nc(N2CCN(C(=O)[C@H](CCCCN)n3cc(CCC(=O)O)nn3)CC2)n1,–,5.8% [at 2.33 µM]
O=C1c2ccccc2C(Nc2ccc3c(c2)OCCO3)N1Cc1ccco1 (centres undefined),39.8 µM (active),–
Cc1ccc(C)c2[nH]c(=O)c(CCNC(=O)c3cccs3)cc12,–,2.66% [at 102 µM]
Cn1c(-c2sccc2OCc2cccc(C(F)(F)F)c2)n[nH]c1=S,4.47 µM (active),–
N#C/C(=C\N1CCOCC1)S(=O)(=O)c1ccc(Cl)cc1,inactive,–
O=C(C1=C(O)C(=O)N(CCOCCO)C1c1ccccn1)c1cccs1 (centres undefined),28.2 µM (active),–
CCc1ccc(NC(=O)c2cc3c(=O)n(Cc4cccnc4)ccc3nc2C)cc1,inactive,–
C/C(N)=C(/C#N)C(=O)COC(=O)C1=NN(c2ccccc2)C(=O)CC1,–,10.9% [at 102 µM]
Cc1cccc(NC(=O)c2cc3c(C)nn(-c4ccccc4)c3s2)c1,inactive,–
COc1cc(OC)c(NC(=O)N2CC3CCCN3c3ccccc32)cc1Cl (centres undefined),8.91 µM (active),–
CC1=C/C(=N\OS(=O)(=O)c2ccccc2)C=CC1=O,2.51 µM (active),–
Cc1cccc(C(=O)NCCc2nc3ccccc3n2Cc2ccccc2Cl)c1,inactive,–
C#CCOCCOCCOCCNc1nc(N2CCN(C(=O)[C@H](C(C)C)n3cc(CCO)nn3)CC2)nc(N2CCN(C(=O)[C@H]([C@@H](C)CC)n3cc(CCCN=C(N)N)nn3)CC2)n1,39.8 µM (active),–
CC(C)Sc1ncnc2c1cnn2-c1ccccc1,inactive,–
Cc1cc(C)cc(NC(=O)CCCc2nc(-c3ccccc3Cl)no2)c1,inactive,–

Compound,Potency,"activity, negative = inhibition"
O=C(NCCc1ccc(C(F)(F)F)cc1)c1ccc2c(c1)OCO2,inactive,–
COc1ccc(OCC(=O)NCCS(=O)(=O)N2CCN(c3ccc(F)cc3)CC2)cc1,inactive,–
CC1CCC(CN2CCN=C2N(C)C)CC1 (centres undefined),–,11.1% [at 12.7 µM]
Cc1ccc(-c2cn3cc(C)ccc3n2)cc1,inactive,–
O=[N+]([O-])/C(N=Nc1ccccc1)=N\Nc1ccccc1,31.6 µM (active),–
Cc1ccc(CNC(=O)c2c(O)nc3c(C)cccn3c2=O)cc1,inactive,–
CCN(CC)CCNS(=O)(=O)c1ccc(/C=C/C(=O)O)cc1,39.8 µM (active),–
COC(=O)c1c(NC(=O)COc2ccc(Cl)cc2Cl)sc2c1CC(C)(C)NC2(C)C,31.6 µM (active),–
CC(C)NC(=O)c1ccc(Cl)cc1Cl,inactive,–
Cc1cc(NC(=O)CC(C)C)cc(-c2nc3ncccc3o2)c1O,inactive,–
CCC1CCCCN1Cc1c(O)ccc2c(=O)c(Oc3ccccc3Cl)c(C(F)(F)F)oc12 (centres undefined),inactive,–
Cc1nn(-c2ccccc2)c2c1c(C)c(CCC(=O)NCC1CCCO1)c(=O)n2C (centres undefined),inactive,–
CCOc1ccccc1CNS(=O)(=O)c1cc(-c2cc(C)no2)ccc1C,inactive,–
CCSc1ncc(Cl)c(C(=O)Nc2c(C(=O)c3ccccc3)oc3ccccc23)n1,inactive,–
Cc1cccc(C)c1N1CCN(S(=O)(=O)N2CCCCC2)CC1,inactive,–
Cc1cc(N2CCN(S(=O)(=O)c3ccc(C)c(C)c3)CC2)c2ccccc2n1,–,22.6% [at 12.7 µM]
Cc1ccc(C)c(NC(=O)CSC2=Nc3ccccc3N=C(c3ccc(F)cc3)C2)c1,inactive,–
CCc1nnc(NC(=O)Cc2cccs2)s1,inactive,–
O=C(NNC(=S)NCCCN1CCOCC1)c1ccncc1,20 µM (active),–
COc1ccc(NC(=O)c2sc3nc(-c4cc5cccc(OC)c5oc4=O)[nH]c(=O)c3c2C)cc1,inactive,–
COC(=O)c1ccc(NC(=O)CSc2nnc(-c3ccncc3)n2C)cc1,inactive,–
CCCOC(=O)C1=C(C)NC2=C(C(=O)C(C(=O)OC)C(C)C2)C1c1ccc(N(C)C)cc1 (centres undefined),44.7 µM (active),–
CC(C)c1nc(N2CCOCC2)c(C#N)c2c1COC(C)(C)C2,inactive,–
CCOC(=O)CSC1=Nc2ccccc2C2=NC(CCC(=O)NCc3ccc(F)cc3)C(=O)N12 (centres undefined),inactive,–

Compound,Potency,"activity, negative = inhibition"
COCCNC(=O)C1CCN(S(=O)(=O)c2ccc3c(c2)OCCO3)CC1,–,2.44% [at 0.501 µM]
CN1C(C(=O)NCc2ccco2)CC2Cn3c(nc4ccccc43)C21 (centres undefined),–,16.2% [at 2.33 µM]
Cn1nc(-c2ccccc2)c2cc([N+](=O)[O-])ccc21,inactive,–
CCOc1cc(C2C(C(=O)c3ccco3)=C(O)C(=O)N2Cc2ccccc2)ccc1O (centres undefined),44.7 µM (active),–
C[C@H](NC(=O)OC(C)(C)C)c1nnc(SCC(N)=O)o1,inactive,–
CCCc1nc2c(C)cc(-c3nc4ccccc4n3C)cc2n1Cc1ccc(-c2ccccc2C(=O)O)cc1,4.47 µM (active),-43.4% [at 2.33 µM]
CN1/C(=C\C(=O)c2cccnc2Cl)C(C)(C)c2ccccc21,inactive,–
O=C(CN1C(=O)COc2ccc(S(=O)(=O)N3CCOCC3)cc21)N1CCN(c2cccc(Cl)c2)CC1,inactive,–
CCOc1ccc(C(=O)COC(=O)c2ccc(-n3cnnn3)cc2)cc1,inactive,–
Cc1ccc(NC(=S)NCc2ccccc2Cl)c(C)c1,inactive,–
COc1cc(CN(CC2CCCO2)C(=O)c2ccccc2F)cc(OC)c1OC (centres undefined),inactive,–
O=C(CCNC(=O)c1ccc(Br)cc1)NCCCc1ccccc1,inactive,–
O=C(CN1C(=O)c2ccccc2C1=O)NCc1ccc(C(=O)O)cc1,inactive,–
O=C(CNC(=O)C1COc2ccccc2O1)N/N=C/c1cc(Br)c(O)c(Br)c1 (centres undefined),89.1 µM (active),–
Cc1ccccc1Nc1nc(N)nc(COC(=O)CCC(=O)c2ccc(F)cc2)n1,inactive,–
COc1ccc(N/N=C2/CCCCC2=O)cc1,10 µM (active),–
CCCCC(CC)CNC(=O)CCCCn1c(=O)[nH]c2ccsc2c1=O (centres undefined),inactive,–
CN(C)CCOc1ccc(Cl)cc1C(C)(C)C,8.91 µM (active),–
CCOC(=O)c1scc(-c2ccc(C)cc2)c1S(=O)(=O)Nc1cc(C)ccc1C,inactive,–
COc1ccccc1C(=O)NC(=S)Nc1ccccc1N1CCCCC1,inactive,–
CCOC(=O)C1CCN(C(=O)c2cccc(S(=O)(=O)N(CC)c3ccccc3)c2)CC1,–,-14.3% [at 12.7 µM]
